This is a sample that favours compounds with a hit; in the whole collection about 3.1% have one here.
EBV LMP1 NFkB: EBV LMP1-driven NF-kappaB luciferase reporter inhibitors, primary screen, cell-based, luminescence, single point; inhibition, % at 12.5 µM; LMP1-induced NF-kappaB luciferase reporter cells; 350,000 compounds, 0.69% hits; in the data active = inhibition above about 41%;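 note: 0% = neutral control wells and 100% = reference inhibitor control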
TWEAK Fn14 block: inhibitors of TWEAK-Fn14 signaling, primary screen, luciferase reporter cells, uHTS | AID 1159606, 2016 | TWEAK-stimulated Fn14 reporter cells, luciferase luminescence, 8 h | 360,000 compounds, 2% hits | inhibition, % at 10 µM; in the data active = inhibition above about 50%
EWS-Fli inh: EWS/Fli-driven NR0B1 reporter inhibitors, primary screen, A673 cells, NR0B1 luciferase, luminescence, MLPCN library; AID 651661, 2012; viability-normalised; 350,000 compounds, 0.67% hits; inhibition, % at 12.6 µM;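 active = mean inhibition of at least 50% after viability correction, with every replicate also passing that limit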;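 note: firefly luciferase signal divided by Alamar Blue viability fluorescence both relative to DMSO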
PAX8 inh HTS: inhibitors of PAX8-driven TPO luciferase reporter, primary screen, RMG-I cells, single concentration | SteadyGlo, 24 h | inhibition, % at 12.6 µM | 360,000 compounds, 1.2% hits | AID 652154, 2013;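 active = mean replicate inhibition at least 60% with every replicate also reaching 60%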;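 note: luciferase light reporting Pax8 driven TPO promoter activity; plate controls were median of neutral control wells for no effect and mitoxantrone controls for full effect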
TROY NFkB inh: inhibitors of TROY-driven NF-kB signaling, primary screen, Q293 LMP1-TROYcd cells, NF-kB luciferase, uHTS; Q293 LMP1-TROYcd NF-kB luciferase reporter, 4 h; inhibition, % at 10 µM; 360,000 compounds, 0.98% hits;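 active = compounds whose plate-normalised and pattern-corrected inhibition of the luciferase reporter signal at the single screening dose is 50% or more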
LGR2 inh: inhibitors of bursicon-induced LGR2 CRE-luciferase signal, primary screen, cell-based, HEK293, CRE-luciferase reporter, bursicon stimulation. Drosophila bursicon receptor LGR2 (rickets). 380,000 compounds, 0.35% hits. inhibition, % at 9.99 µM. bursicon-stimulated, 4 h;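 active = drop in luminescence signal, shown as inhibition above about 50% in the replicate tests, limit read from the data, passing the limit was not always enough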;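 note: agonist challenge used bursicon conditioned medium at about half maximal strength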
An asterisk follows results filed as active; ? = inconclusive; . = no result given.

SMILES	EBV LMP1 NFkB	TWEAK Fn14 block	EWS-Fli inh	PAX8 inh HTS	TROY NFkB inh	LGR2 inh
COc1cccc(-c2csc(N3CCN(C(=O)Nc4ccccc4Cl)CC3)n2)c1	-8	-7	-22	9	13	-19
CCN1CCN(C(=S)c2ccc(-c3ccccc3)cc2)CC1	1	69*	21	13	5	-7
C[C@H]1CCCCO[C@@H](CN(C)C(=O)Cc2ccccc2)[C@@H](C)CN([C@@H](C)CO)C(=O)c2cc(NS(=O)(=O)c3ccc(Cl)cc3)ccc2O1	.	.	-4	55	.	5
COc1cccc(C(Nc2ccccc2)c2ccc3ccc(C)nc3c2O)c1 (stereo unspecified)	.	.	-5	66*	.	.
O=[N+]([O-])c1ccc(O)c(C2CCCCC2)c1	3	52*	-1	4	61*	10
C[C@@H]1CCCCO[C@H](CN(C)C(=O)NC2CCCCC2)[C@H](C)CN([C@@H](C)CO)C(=O)c2cc(NS(=O)(=O)c3ccc(F)cc3)ccc2O1	.	.	3	20	.	10
CN(C)CCCN(C(=O)CCOc1ccccc1)c1nc2ccc(F)cc2s1	24	61*	9	86*	33	11
C[C@@H]1CN([C@@H](C)CO)C(=O)c2cc(-c3ccc(C#N)cc3)cnc2O[C@@H]1CN(C)C(=O)Nc1ccc(F)cc1	.	.	6	.	.	-5
CN(C)c1ccc(/C=N/NC(=O)c2ccccn2)cc1	37	-14	35	-68	31	.
COCC(=O)N1C[C@H](C)[C@@H](OC)CN(C)C(=O)c2ccc(NC(=O)c3cc(C)on3)cc2OC[C@H]1C	.	.	-1	-3	.	13
CCc1ccccc1OCC(=O)Nc1nc(-c2cccnc2)cs1	10	-39	13	19	61*	6
COC(=O)[C@]12CCCCC=C1N(Cc1cccc3ccccc13)C(=O)[C@H](CC(=O)NCc1ccc(OC)c(OC)c1)C2	.	97*	23	43	63*	89*
CCOC(=O)C1=C(C)NC(=O)NC1c1ccc(-c2ccccc2F)o1 (stereo unspecified)	-2	16	.	11	54*	1
Cc1cccc(S(=O)(=O)N2CC[C@@H]3[C@H]2c2cc(-c4cccc(C#N)c4)ccc2N(C)[C@H]3CO)c1	.	.	10	57	.	19
COc1ccc(S(=O)(=O)Nc2ccc3c(c2)C(=O)N([C@@H](C)CO)C[C@H](C)[C@H](CN(C)C(=O)Nc2ccc(C(F)(F)F)cc2)OCCCC[C@@H](C)O3)cc1	.	.	9	55	.	1
O=C(Nc1nc2ccccc2s1)C1CCN(S(=O)(=O)c2cc([N+](=O)[O-])ccc2Cl)CC1	0	84*	22	43	36	-20
C[C@H](CO)N1C[C@H](C)[C@@H](CN(C)Cc2ccc3c(c2)OCO3)OCCCC[C@H](C)Oc2ccc(NC(=O)Nc3ccc(F)cc3)cc2C1=O	.	.	10	23	.	7
O=C(O)CCC(=O)N1CC=C(c2ccccc2)CC1	-5	5	.	.	9	.
COc1ccc(NC(=O)Nc2ccc3c(c2)CC(=O)N([C@H](C)CO)C[C@H](C)[C@@H](CN(C)Cc2ccncc2)O3)cc1	.	.	-1	11	.	-2
COCCCNC(=O)/C=C1\Sc2ccccc2N(Cc2ccccc2F)C1=O	-4	103*	-37	12	-29	-46
CC(C)CCNc1nc(-c2ccco2)c2c(c1C#N)CCCC2	-7	10	.	.	9	2
O=C1c2ccccc2C(=O)N1CC(O)CNc1ccc(Br)cc1 (stereo unspecified)	-7	-27	-2	82*	2	-5
O=C(C[C@H]1CC[C@@H]2[C@H](COC[C@@H](O)CN2C(=O)Cc2ccccc2)O1)NC1CCCC1	.	.	7	-1	.	-9
O=C(C[C@H]1C[C@H](C(=O)N2CCCCC2)[C@@]2(CCc3ccccc3)c3[nH]c4ccc(Cl)cc4c3CCN2C1=O)NCc1ccco1	10	47	22	73*	30	-12
Cc1oc(-c2ccc3c(c2)OCCO3)cc1C(=O)O	10	106*	.	.	84*	?
Cc1ccc(C(=O)Nc2ccc(-c3csc(C)n3)cc2)cc1	-16	21	-40	-75	-24	-98

High-throughput results as filed in PubChem BioAssay.
